Experimental data as given in ChEMBL document CHEMBL4296182, “CO-ADD screening of NIH NCI Diversity Set V”.
For part of these data: Results with a measured potency or affinity are listed apart.

Columns and labels:
[1] = tested on: Staphylococcus aureus; test: Antibacterial activity against Staphylococcus aureus MRSA ATCC 43300 (CO-ADD:GP_020); MIC in CAMBH media using NBS plates, by Resazurin F(560/590); assay type: functional; settings: Concentration 20 uM, ASSAY_TEST Inhibition of Bacterial Growth, detection method Resazurin, Fluorescence (ex560/em590), MEDIA CAMHB, plate type 384well, CORNING #3640, time 18 hr
[2] = tested on: Acinetobacter baumannii; test: Antibacterial activity against Acinetobacter baumannii ATCC 19606 (CO-ADD:GN_034); MIC in CAMBH media using NBS plates, by Resazurin F(560/590); assay type: functional; settings: Concentration 20 uM, ASSAY_TEST Inhibition of Bacterial Growth, detection method Resazurin, Fluorescence (ex560/em590), MEDIA CAMHB, plate type 384well, CORNING #3640, time 18 hr
[3] = tested on: Escherichia coli; test: Antibacterial activity against Escherichia coli ATCC 25922 (CO-ADD:GN_001); MIC in CAMBH media using NBS plates, by Resazurin F(560/590); assay type: functional; settings: Concentration 20 uM, ASSAY_TEST Inhibition of Bacterial Growth, detection method Resazurin, Fluorescence (ex560/em590), MEDIA CAMHB, plate type 384well, CORNING #3640, time 18 hr
[4] = tested on: Klebsiella pneumoniae; settings: Concentration 20 uM; ASSAY_TEST Inhibition of Bacterial Growth; detection method Absorption (OD600); MEDIA CAMHB; plate type 384well; NBS; CORNING #3640; time 18 hr
[5] = tested on: Candida albicans; settings: 20 µM
[6] = tested on: Cryptococcus neoformans; settings: Concentration 20 uM; ASSAY_TEST Inhibition of Fungal Growth; detection method Resazurin; Absorption (OD600-OD570); plate type 384well; NBS; CORNING #3640

SMILES	Inhibition [1]	Inhibition [2]	Inhibition [3]	Inhibition [4]	Inhibition [5]	Inhibition [6]
CCCN(CCC)c1ccc(/C=C/c2ccc3cc(OCC)ccc3n2)cc1	6.79%	8.69%	-3.61%	28.88%	-0.13%	-5.04%
O=C1CSC(c2cccs2)N1c1nncs1 (centres undefined)	13.4%	-18.82%	13.34%	3.03%	-0.07%	-10.32%
COc1ccc(NC(=O)N2CCN(C(=O)Nc3ccc(OC)cc3)CC2)cc1	0.79%	9.56%	-5.74%	5.35%	-1.52%	3.31%
C=CCN=C(S)Nc1cccc([N+](=O)[O-])c1	-6.7%	-8.3%	0.98%	6.17%	0.93%	-2.12%
CN(C)c1ccc(/C=C2/C=C(c3ccc4c(c3)CCCC4)OC2=O)cc1	19.91%	-7.24%	16.55%	6.65%	4.35%	1.53%
COCC(=O)OC1CCn2c1nc1c2C(=O)C(C)=C(NC(C)=O)C1=O (centres undefined)	9.15%	12.44%	-2.53%	8.02%	-3.01%	-13.92%
CSc1nc2cc(S(=O)(=O)N3CCCCC3)ccc2s1	2.12%	9.92%	-7.83%	10.24%	7.84%	2.72%
NC(=O)c1ccc2c(c1)S(=O)(=O)c1ccccc1C2=O	12.96%	-8.12%	-3.77%	24.13%	1.19%	-8.66%
Cn1ncc2c(Sc3ccc(Cl)cc3)ncnc21	-1.32%	15.79%	-1.92%	2.06%	4.47%	-10.69%
CCOC(=O)CSc1nc2nc(Cl)c(Cl)[nH]c-2n1	22.58%	6.84%	-0.86%	8.77%	0.89%	3.6%
C=CCOc1ccnc(-c2ccccc2)n1	-3.88%	-11.54%	5%	9.63%	1.14%	-7.2%
Cl/N=C1/C=CC=C/C1=N/Cl	-18.23%	-7.09%	4.05%	-1.59%	-1.15%	-1.81%
Cc1ccc(-c2cc(C(=O)O)c3ccccc3n2)c(C)c1	11.92%	8.6%	-3.13%	18.95%	8.35%	-6%
O=C(OCC(O)COC(=O)c1cccnc1)c1cccnc1	6.08%	10.73%	2.79%	3.04%	1.84%	-7.06%
c1ccc(-c2nnc(-c3ccccc3)nn2)cc1	8.93%	4.53%	11.38%	-4.08%	-1.88%	-7.33%
Nc1ccc(Br)cc1Br	10.2%	5.55%	2.13%	7.43%	6.15%	-7%
CCOC(=O)c1[nH]c(C(=O)O)c(OC(=O)CC)c1C	3.4%	12.19%	5.33%	12.1%	11.4%	-14.68%
Cc1nc(Nc2ccc(F)cc2)nc(Nc2ccc(F)cc2)c1[N+](=O)[O-]	16.01%	5.04%	5.3%	11.05%	-2.79%	0.25%
CC1(C)CCCC2(C)C(OCCO)=CC(=O)C=C12 (centres undefined)	7.52%	8.39%	0.39%	20.08%	2.7%	-10.94%
